# An excerpt weighted towards active compounds, which were near 2.6% of everything screened.
# Cruzain Triton: blocks cruzain activity in presence of Triton detergent | P25779 | purified cruzain, Z-FR-AMC fluorescence, 0.01% Triton | Potency, µM, usual class: inhibitors | actives 0.43% (n = 200,000); note: nearly all actives have a fitted effect of over 40% in size
# Target sequence (P25779 123-467 limits assumed): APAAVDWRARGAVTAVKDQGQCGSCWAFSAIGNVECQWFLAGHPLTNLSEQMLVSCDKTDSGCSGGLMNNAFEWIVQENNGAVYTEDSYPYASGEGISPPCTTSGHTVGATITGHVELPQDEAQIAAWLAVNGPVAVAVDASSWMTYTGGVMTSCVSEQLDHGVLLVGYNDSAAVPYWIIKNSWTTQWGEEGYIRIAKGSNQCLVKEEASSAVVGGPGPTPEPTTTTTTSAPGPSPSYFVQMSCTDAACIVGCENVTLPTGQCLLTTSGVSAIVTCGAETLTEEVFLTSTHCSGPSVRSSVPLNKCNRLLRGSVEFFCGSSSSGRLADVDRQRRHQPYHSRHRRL
#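 Z-FR-AMC hydrolysis (2 uM substrate) by cruzain (1.5 nM) monitored kinetically at ex 360/em 450 nm after 15 min room-temperature compound exposure; 0.01% Triton X-100, pH 5.5, 5 mM DTT.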
# Cruzain noTriton: cruzain (T. cruzi) inhibition without detergent | P25779 | purified cruzain, Z-FR-AMC fluorescence, no detergent | Potency, µM, usual class: inhibitors | actives 2.3% (n = 200,000) | AID 1476; note: nearly all actives have a fitted effect of over 40% in size
#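 Detergent-free condition (0.00005% Triton X-100) in acetate buffer pH 5.5 with DTT. 1.5 nM enzyme and compound were pre-mixed 15 min, then 2 uM Z-FR-AMC substrate added; reaction progress from fluorescence change between first and third reads (60 s).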
# Numbers stand for hits; n = inactive; u = inconclusive. Calls come from the whole dose curve; as a rule, active = well fitted curve in the direction sought with a large enough effect; inconclusive = small, poorly fitted or top-dose-only effect, or another doubt; inactive = no such curve, though single readings can be large; an effect the other way counts as inactive or inconclusive.
SMILES,Cruzain Triton,Cruzain noTriton
CC(CCc1ccccc1)NC(=O)c1ccccc1 (stereo not given),n,n
Cc1nc(NC(=O)c2ccccc2)sc1Cc1ccc2c(c1)OCO2,n,u
COc1ccccc1-c1ccc2ncnc(NCCNC(C)=O)c2c1,n,n
COc1ccc(C2c3[nH]c4ccccc4c3CCN2C(=O)CCC2CCCC2)cc1 (stereo not given),n,15.8µM
CC(C)[C@H](N=Cc1ccccc1O)C(=O)O,n,n
O=C(Nc1ccc(NC(=S)NC(=O)c2cccs2)cc1)c1ccccc1,n,n
CN(C)c1ccc(C2CC(c3c(O)n(C4CCCCC4)c(=O)[nH]c3=O)=Nc3ccccc3S2)cc1 (stereo not given),n,n
COc1ccc(CCn2c(=O)c3cccnc3n(CC(=O)Nc3c(C)cc(C)cc3C)c2=O)cc1OC,n,n
Cn1c(=O)c2c(SCC(=O)NCc3ccco3)nc(-c3ccccc3F)nc2n(C)c1=O,n,n
Cc1cccc(CNc2ncnc3ccc(-c4cccc(C#N)c4)cc23)c1,n,n
COc1cc(C2C=C(C34CC5CC(CC(C5)C3)C4)NC(=S)N2)cc(OC)c1OC (stereo not given),n,u
COc1cccc(Cn2c(=O)c(-c3ccccc3)nc3cncnc32)c1,n,n
FC(F)(F)c1ccccc1-c1ccc2ncnc(NC3CC3)c2c1,n,n
O=C(CCSc1ccccc1)Nc1nc2c(s1)COc1ccccc1-2,n,31.6µM
CCc1cccc(NC(=O)Cn2nc(C)c3sc4ccccc4c3c2=O)c1,n,u
Cc1cc(C(=O)CSc2nc3ccccc3[nH]2)c(C)n1Cc1ccco1,n,25µM
CC1(C)CC(=O)c2cc(C(=O)Nc3ccc(Br)cc3)c(=O)n(-c3ccc(Cl)cc3)c2C1,n,n
COc1ccccc1Nc1nc(-c2sc(NC(=O)C(C)(C)C)nc2C)cs1,n,n
N#Cc1ccccc1Cn1c(=O)n(-c2ccc(F)c(Cl)c2)c(=O)c2sccc21,n,n
CCOCCCn1c(SCC(=O)Nc2cc(C)ccc2C)nc2c(oc3ccccc32)c1=O,n,n
CNC1CC(N)[C@H](O)[C@@H](O[C@@H]2OC(CO)C3OC4(OC(C(N)CO)C(O)C(O)C4O)O[C@@H]3[C@H]2O)C1O (stereo not given in full),n,n
Fc1ccccc1N1CCN(c2ncnc3onc(-c4ccc(Cl)cc4)c23)CC1,n,n
NC(=S)Nc1nc2ccccc2[nH]c1=O,7.9µM,u
O=C1N[C@H](Cc2ccccc2)C(=O)N1Cc1cccc2ccccc12,n,n
O=C(/C=C/c1ccc2ccccc2c1)c1ccoc1,n,20µM
SMILES,Cruzain Triton,Cruzain noTriton
CCc1ccc(-c2c(C)sc(NC(=O)C3CCC3)c2C#N)cc1,n,16µM
Nc1c(-c2cccc([N+](=O)[O-])c2)nc2ccccn12,n,20µM
COCCCn1c(=N)c(C(=O)NCC2CCCO2)cc2c(=O)n3cccc(C)c3nc21 (stereo not given),25µM,u
Cc1ccccc1NC(=S)NC(=O)c1cc(-c2ccccc2)nc2ccccc12,n,u
O=C(Nc1nnc(COc2ccc(F)cc2)s1)c1cccs1,n,25µM
CCc1c(C)sc2c1CCN(C(=O)Nc1ccccc1C(=O)OC)C2c1ccc(F)cc1 (stereo not given),n,u
COc1ccc(C(C[N+](=O)[O-])c2c(-c3ccccc3)cc3ccccn23)c(OC)c1 (stereo not given),n,u
CCOc1ccc(CCn2c3c(c(=O)[nH]c2=O)C(NC(=O)c2ccccc2)(C(F)(F)F)C(=O)N3)cc1OCC (stereo not given),n,n
COc1ccc(C2C(C#N)=C(N)N3C(=C2C#N)Sc2ccccc23)cc1 (stereo not given),n,6.3µM
CCn1cc(C(=O)NCc2ccc(C)cc2)c(=O)c2cc(S(=O)(=O)N(C)C3CCCCC3)ccc21,n,n
O=C(NCc1ccc(-c2nc3ccccc3s2)cc1)c1cc2ccccc2o1,n,13µM
O=C(CSc1nnc2c(n1)[nH]c1ccccc12)OCc1ccccc1,n,25µM
CCOc1ccc(S(=O)(=O)N2CCN(c3c(C)cccc3C)CC2)c2ccccc12,n,u
CS(=O)(=O)c1ccc2nc(NC(=O)Nc3ccc(Cl)c(Cl)c3)sc2c1,n,10µM
CC1(Cn2ccnn2)[C@H](C(=O)O)N2C(=O)C[C@H]2S1(=O)=O (stereo not given in full),n,n
CC(=O)c1ccc(NC(=O)CN2C(=O)/C(=C/C(C)=C/c3ccccc3)SC2=S)cc1,n,10µM
COc1ccccc1Cn1ccn(CC(=O)Nc2c(C)cc(C)cc2C)c(=O)c1=O,n,n
O=C(CNC(=O)/C(=C/c1ccccc1)NC(=O)c1ccc(Br)cc1)OCc1ccccc1,u,n
COCCCNC(=O)CSc1nc2cc3c(cc2c(=O)n1CCCCCC(=O)NCCc1ccc(OC)c(OC)c1)OCO3,n,n
Cc1c(C(=O)N(C)C)sc2c1c(=O)n(-c1ccc(F)cc1)c(=O)n2Cc1ccccc1C#N,n,n
CCOC(=O)c1c(C)[nH]c(C(=O)COC(=O)CN2C(=O)C3CCCCC3C2=O)c1C (stereo not given),n,n
COc1ccc(C(=O)Nc2ccc(NC(=O)c3cccs3)cc2)cc1OC,n,n
Cc1cc(/C=C2/NC(=O)N(Cc3ccccc3F)C2=O)c(C)n1C,n,25µM
CCCCN(CCCC)S(=O)(=O)c1ccc2oc(C(=O)NCc3ccccc3)c(C)c2c1,n,n
CCOC(=O)C1=C(C)NC(=S)NC1c1ccc(-c2ccc(Cl)cc2)o1 (stereo not given),n,u
SMILES,Cruzain Triton,Cruzain noTriton
Cc1cc(C)c2c(SCc3ccc(Cl)cc3Cl)nc(N)nc2n1,n,n
C=CCn1c(SCc2cc(C(C)=O)ccc2OCC)nc2ccccc2c1=O,14µM,u
CCOc1ccc(C(=O)NCc2ccc3c(c2)CCN3C(=O)c2ccc(Cl)cc2)cc1,n,n
O=C(On1c(-c2ccccc2)nc2ccccc2c1=O)c1ccco1,28µM,u
CCOC(=O)CNC(=O)N1CCc2cc(S(=O)(=O)N3CCC(C)CC3)ccc21,n,n
O=S(=O)(Nc1nc2ccccc2nc1N1CCc2ccccc2C1)c1ccc(Br)cc1,n,7.9µM
COc1cccc(N2C(=O)C(CC(=O)Nc3cccc(F)c3)N(C(C)C)C2=O)c1 (stereo not given),n,n
COCCCn1c(=N)c(C(=O)NCC2CCCO2)cc2c(=O)n3ccccc3nc21 (stereo not given),28µM,u
COc1cc2c(cc1NC(=O)C(C)N1CCN(S(=O)(=O)c3ccc(C)c(C)c3)CC1)oc1ccccc12 (stereo not given),n,7.9µM
O=C(NCc1ccccc1)c1nn(-c2ccccc2)nc1CO,n,n
COc1cccc(N2CCN(CC(=O)NCc3cccs3)CC2)c1,n,n
Cc1ccc(CNc2oc(-c3ccco3)nc2S(=O)(=O)c2ccccc2)cc1,u,31.6µM
O=C(NCC(c1cccnc1)N1CCc2ccccc2C1)c1ccc(F)c(F)c1 (stereo not given),n,n
COCCCNC(=O)C1CCN(Cc2cc3ccccc3n2Cc2cccc(C)c2)CC1,n,n
C=CCOc1cccc(/C=N/NC(=O)C(=O)NCc2ccco2)c1,n,u
COc1ccccc1/C=C\C=N\n1c(-c2ccc(Cl)cc2Cl)n[nH]c1=S,n,32µM

# Screening data (PubChem BioAssay)
